Reference: PubChem BioAssay AID624301 (The Scripps Research Institute Molecular Screening Center, 2012)
Calls of active or inactive are those of the source.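 How the source made its calls: active means relative activity ratio in the reporter plus Dax-1 wells above 5 or under 0.1 at any tested dose; inactive means ratio stays between 0.1 and 5 at every dose.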

Test: DAX1 repression relief on CAT reporter, dose response, DAX1 inhibitor project, cell-based, CAT activity, absorbance, powder samples (AID 624301)
Details: HEK293 Gal4-DAX1 CAT reporter, ELISA absorbance, CAT reporter alone; at 100 µM (top of the series)

Cn1c(=O)n(C)c2cc(C(=O)Nc3ccc4c(c3)OCO4)ccc21
relative activity ratio, higher = derepression: 0.92 (active)

Cn1c(=O)n(C)c2cc(C(=O)Nc3ccc4c(c3)OCCO4)ccc21
relative activity ratio, higher = derepression: 0.59 (active)
